Source: PubChem (National Center for Advancing Translational Sciences (NCATS))
Sampled rows, rich in hits. Any-hit rate of the full collection: about 19%.
Cycloheximide cs – Cycloheximide Counterscreen for Small Molecule Inhibitors of Shiga Toxin | max response, % | hit rate 12% among 300,000 | AID 2314, 2010 | cell reporter, cycloheximide protein synthesis inhibition counterscreen; in the data active = max response mostly above about 13%, no sharp cut-off; inactive = mostly below about 14%; note: read at 38.3 µM for the half of the compounds with a filed dose; 0% is about no effect
SARS PLpro yeast – qHTS of Yeast-based Assay for SARS-CoV PLP. S. cerevisiae expressing SARS-CoV PLpro, growth rescue. Potency, µM (doses to about 32.9 µM), for inactives: at the top dose activity, positive = growth rescue, most hits filed as activators. hit rate 0.19% among 330,000. AID 485353, 2010; calls by dose curve; note: potency is the fitted concentration of half-maximal effect; 0% is about no effect; nearly all actives have a fitted effect of over 55% in size
Pf growth 96h – Primary qHTS for delayed death inhibitors of the malarial parasite plastid, 96 hour incubation | hit rate 6.9% among 320,000 | Potency, µM (titrated, usually from 28.7 µM), for inactives: at the highest dose activity change, negative = inhibition, actives largely listed as inhibitors | P. falciparum luciferase reporter growth, 96 h; note: potency is the fitted concentration of half-maximal effect; % is set by controls: 0 for no effect and ±100 for the full control effect
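Luminescence readout: decreased luciferase signal marks inhibited growth of reporter-expressing P. falciparum in infected red cells (2% hematocrit, 0.05% parasitemia final), exposed to compound two generations (96 h, 37 C, 5% CO2).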
AMA1-RON2 inh – qHTS for Inhibitors of AMA1-RON; Towards Development of Antimalarial Drug Lead: Primary Screen. Potency, µM (highest dose often 58.2 µM), for inactives: top-dose activity change, negative = inhibition, hits mostly inhibitors. Plasmodium falciparum AMA1 (3D7) - RON2 peptide interaction. AlphaScreen AMA1-biotinylated RON2 peptide binding. hit rate 0.2% among 360,000;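 note: potency is the fitted concentration of half-maximal effect; 0% = vehicle wells and -100% = peptide control; nearly all actives have a fitted effect of over 45% in size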
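AMA1 (3D7) with his tag at 25 nM final met compounds first, then biotinylated RON2 peptide at 25 nM; detection used donor plus acceptor beads, 10 µg/mL apiece, read by AlphaScreen after 30 min at room temperature.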
Shiga inhibitor – A qHTS for Small Molecule Inhibitors of Shiga Toxin; inhibition, % at 38.7 µM; hit rate 9.2% among 290,000; Vero cells, Shiga toxin protein synthesis inhibition reporter; in the data active = inhibition mostly above about 28%, no sharp cut-off; inactive = mostly below about 43%; note: 0% is about no effect
Pf growth 48h – Primary qHTS for delayed death inhibitors of the malarial parasite plastid, 48 hour incubation. Potency, µM (doses to about 28.7 µM), for inactives: at the highest dose activity change, negative = inhibition, hits mostly inhibitors. P. falciparum luciferase growth in erythrocytes, 48 h. hit rate 5.9% among 310,000; note: potency is the fitted concentration of half-maximal effect; % is set by controls: 0 for no effect and ±100 for the full control effect
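First compound was added to culture medium, then infected red cells at 0.1% parasitemia and 2% hematocrit (final). After incubation at 37 C under 5% CO2, luciferase detection reagent was dispensed and light output recorded.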
* hit, by the source's call; ? = inconclusive; · = no result given; + = active, no number; [ ] = remark or other dose. Unless noted, calls come from the whole dose curve; as a rule, active = well fitted curve in the direction sought with a large enough effect; inconclusive = small, poorly fitted or top-dose-only effect, or another doubt; inactive = no such curve, though single readings can be large; an effect the other way counts as inactive or inconclusive.

SMILES	Cycloheximide cs	SARS PLpro yeast	Pf growth 96h	AMA1-RON2 inh	Shiga inhibitor	Pf growth 48h
CCN(C[C@H]1N[C@@](Cc2ccccc2)(C(=O)OC)[C@H]2C(=O)N(C)C(=O)[C@@H]12)C(=O)COC	·	-5%	·	13%	·	·
CCC1(C)Cc2nc(Cl)c(C#N)cc2CO1 (stereo not drawn)	1	-5%	16%	-4%	17	1%
COC(=O)c1ccc(N2OC3(C)C=CC2CC3)cc1 (stereo not drawn)	56*	-14%	60%	-11%	+	122%
Brc1ccc2nc(C3CCCCC3)c(CC3CCCCC3)n2c1	·	·	·	-7%	·	·
Cn1c(C(=O)NCc2ccccn2)cc2c(=O)n3ccccc3nc21	29*	-16%	?	2%	58*	199%
COc1cc(CNCCCCO)ccc1OCc1ccccc1F	18*	0%	22%	3%	57*	42%
CC1Cc2ccccc2N1C(=O)CCn1c(=O)sc2ccccc21 (stereo not drawn)	12*	0%	?	6%	59	?
Cc1ccc(C(c2nnnn2C2CCCC2)N2CCc3ccccc32)cc1 (stereo not drawn)	22*	-31%	26%	-14%	9	?
Cc1cccc(C(=O)Nc2nnc(-c3ccco3)o2)c1	7	-10%	0%	30%[2.32 µM]	-8	-12%
CC1(C)CNC(=O)c2sc(N3CCCCC3)nc2C1	23*	3%	-3%	-1%	56	67%
CC(=O)C1C(c2ccc(Cl)cc2)c2c(noc2C)CC1(C)O (stereo not drawn)	1	0%	6%	1%	-1	8%
CCCCN(C)Cc1c(C)[nH]c2ccccc2c1=O	-3	-1%	-3%	68%	-4	-1%
CC(=O)c1ccc(N2CCN(c3ncccn3)CC2)cc1	29*	·	70%	2%	48	80%
COc1ccc(S(=O)(=O)NC2CCCCCC2)cc1C(N)=O	-2	4%	64%	-3%	-4	15%
Cc1cc(NC(=O)COC(=O)c2ccccc2[N+](=O)[O-])no1	28*	2%	34%	1%	45	215%
CC1CCCC(=NNC(=O)C2COc3ccccc3O2)C1 (stereo not drawn)	·	-6%	·	-12%	·	·
O=C(NC(=S)Nc1ccc(S(=O)(=O)Nc2nccs2)cc1)c1ccccc1	6	-2%	13µM*	-3%	-3	-17%
COc1ccc2cc3cc(C(=O)Nc4ccc5c(c4)OCO5)oc3nc2c1	9	-12%	?	-16%	-4	?
COc1ccc(-n2c(SCC(=O)Nc3nccs3)nc3sc4c(c3c2=O)CCN(C)C4)cc1	-4	-5%	?	-6%	10	?
COC(=O)Cc1n[nH]c(=O)c2ccccc12	-5	12%	·	5%	-26	10%
O=C(N/N=C1\CCCc2ccccc21)c1ccccc1[N+](=O)[O-]	4	9%	?	-6%	10	?
CC1CCCCN1S(=O)(=O)c1ccc(S(=O)(=O)N2CCN(C)CC2)cc1 (stereo not drawn)	-3	0%	?	0%	-10	25%
CC(C)(C)C1CCC(N2CCN(c3ccccc3)CC2)CC1 (stereo not drawn)	-1	3%	?	-19%	3	-21%
O=C(CCCN1C(=O)/C(=C/c2ccccc2)SC1=S)Nc1cccc(O)c1	12	-3%	-29%	-19%	21*	?
COc1ccc(N=C(C)C2=C(O)c3ccccc3C2=O)cc1	58*	-24%	65%	-12%	115*	39%
SMILES	Cycloheximide cs	SARS PLpro yeast	Pf growth 96h	AMA1-RON2 inh	Shiga inhibitor	Pf growth 48h
CCCCNC(=O)N(O)C1N(CCCC)C(=O)N(CC(=O)OC)C1(C)C (stereo not drawn)	-6	-23%	5.2µM*	2%	9	-9%
Cc1ccc(-n2c(SCC(=O)NCc3ccco3)nc3c(sc4ccccc43)c2=O)cc1	53*	9%	-28%	3%	119*	?
Cc1nn(-c2ccccc2)c(C)c1-c1nnc(-c2c(C)nn(-c3ccccc3)c2C)o1	1	2%	?	-3%	-4	12µM*
Cc1ccsc1C(=O)OCC(=O)N(C)C1CCCCC1	·	4%	·	-6%	·	·
COc1ccc(/C=C2\Sc3ccc(C(=O)N4CCc5ccccc5C4)cc3N(C)C2=O)cc1	-3	21%	?	·	-3	4%
CC(C)(C)C(=O)c1c(N)[nH]c(C(=O)c2ccccc2)c1-c1ccccc1Br	·	·	·	44%	·	·
COc1ccc(C(=O)NCc2ccc3c(c2)OCO3)cc1	5	-1%	33%[5.75 µM]	-17%	13	16%
Cc1noc(C)c1CSc1nc2sc(C)c(C)c2c(=O)n1C1CCCC1	-7	-3%	·	-17%	-4	4.1µM*
CC1(C)Cc2nc(NC3CCCCC3)c(C#N)cc2CO1	14	1%	15%	-9%	-11	9.3µM*
CC(=O)Nc1nc(-c2cc([N+](=O)[O-])cs2)cs1	-3	0%	28%	-2%	16	-39%[1.15 µM]
CCC(=O)NC(c1ccccc1)c1c(O)ccc2ccccc12 (stereo not drawn)	-1	-4%	?	-5%	-11	9.3µM*
Cc1cc(Cl)c(S(=O)(=O)N2CCCC2)cc1OCC(=O)NC1CCCCC1	-3	-4%	0.083µM*	18%	-13	·
CSc1nsc(SCC(=O)Nc2ccccn2)n1	23*	4%	30%	3%	42*	60%
COc1ccc(CC(O)COS(N)(=O)=O)cc1 (stereo not drawn)	-2	-13%	?	15%	-4	18%
O=C(NC1CCCCCC1)c1ccc(N2CCCC2=O)cc1	21	3%	201%	15%	74*	168%
Cc1ccc(-n2c(SCC(=O)c3c(N)n(C)c(=O)n(C)c3=O)nc3sc4c(c3c2=O)CCCC4)c(C)c1	-3	2%	0.83µM*	-6%	-5	1.2µM*
COc1cc(OC)cc(C(=O)Nc2ccc(C(=O)Nc3ccccc3OC)cc2)c1	·	1%	·	0%	·	·
NC(=O)c1c(NC(=O)c2cc3ccccc3o2)sc2c1CCC2	36*	0%	-12%	2%	72*	4%
Clc1ccc(Nc2ncnc3c2cnn3-c2ccccc2)cc1	42*	-13%	?	1%	58*	-73%
CC1CCN(S(=O)(=O)c2ccc3c(c2)CCN3C(=O)C2CCC2)CC1	1	-1%	?	0%	2	-24%
CCN(CC)C(=O)COc1cc(C)cc2oc(=O)cc(-c3ccccc3)c12	-1	-14%	55%	-1%	-9	?
